From PubChem BioAssay (NCI) come the findings set out here.

A short description of assay [1]: NCI Yeast Anticancer Drug Screen. Data for the rad50 strain (AID 155).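 Note: 0% = growth of vehicle-only cultures of the same strain.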 The conditions noted are these: S. cerevisiae rad50 strain growth inhibition, active compounds read high. In a few lines: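 Yeast carrying a defined DNA repair defect were exposed to test compounds, and growth was compared with vehicle-treated controls to give percent inhibition.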
A short description of assay [2]: NCI Yeast Anticancer Drug Screen. Data for the mec2-1 strain (AID 157). The conditions noted are these: S. cerevisiae mec2-1 strain, active compounds read high. The essentials:
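Readout is yeast growth inhibition, normalised to vehicle-treated controls, in the mec2-1 strain exposed to compound.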

Assay [3] is described as follows: NCI Yeast Anticancer Drug Screen. Data for the sgs1 mgt1 strain (AID 161).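 Note: 0% = growth of cultures given vehicle only.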 The conditions noted are these: S. cerevisiae sgs1 mgt1 strain, active compounds read high. In a few lines: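 Growth of a repair-deficient yeast mutant was monitored after compound treatment and expressed as inhibition relative to vehicle-treated cultures.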
Assay [4] is described as follows: NCI Yeast Anticancer Drug Screen. Data for the cln2 rad14 strain (AID 165).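 Note: 0% = growth equal to vehicle treated cultures.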 Conditions: S. cerevisiae cln2 rad14 strain, active compounds read high. In a few lines: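 Relative to vehicle controls, growth inhibition of compound-treated cln2 rad14 yeast was recorded.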
Assay [5] is described as follows: NCI Yeast Anticancer Drug Screen. Data for the bub3 strain (AID 167). The conditions noted are these: S. cerevisiae bub3 mutant strain, active compounds read high. In a few lines:
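Compounds were applied to a genetically altered yeast strain carrying a cell-cycle control defect. Growth inhibition was scored against vehicle-treated controls.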

Assay [6] is described as follows: NCI Yeast Anticancer Drug Screen. Data for the mlh1 rad18 strain (AID 175). Conditions: S. cerevisiae mlh1 rad18 strain growth inhibition, active compounds read high. The essentials: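 Test agents were incubated with a yeast strain of defined genotype (DNA damage repair defect). Inhibition of growth was derived by comparison with vehicle-exposed cultures.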
The mark [7] stands for this setting: at 5.0 µM (retest, dose inferred, filed as 0.5).
Where [8] appears, read: at 50.0 µM (retest, dose inferred, filed as 5.0).

About 79,000 compounds went through this panel and 15% of them were active in at least one assay; those are over-represented in the sample as a whole. Unmarked numbers belong to inactive results. Activity calls are given as the source filed them. Cut-off read from the data, not from the text of the source: active = growth inhibition above about 70%; inactive = the rest.

As to `CCCCCCC1CC(=O)C1(Cl)Cl` (configuration not stated), the growth inhibition in assay [1] (setting [7]) is -9%; in assay [1] (setting [8]), 100% (active); in assay [1] (at 50.0 µM), 89.1% (active); in assay [2] (setting [7]), -16%; in assay [2] (setting [8]) it was 100% (active); in assay [2] (at 50.0 µM) it was 93.3% (active). Moreover, the growth inhibition in assay [3] (setting [7]) was -17%; in assay [3] (setting [8]), 100% (active); in assay [3] (at 50.0 µM), 90.1% (active); in assay [4] (setting [7]), -4%; in assay [4] (setting [8]), 100% (active); in assay [4] (at 50.0 µM), 92.5% (active). The growth inhibition in assay [5] (setting [7]) is -32%; in assay [5] (setting [8]) it was 100% (active); in assay [5] (at 50.0 µM), 92% (active); in assay [6] (setting [7]), 12%; in assay [6] (setting [8]), 100% (active); in assay [6] (at 50.0 µM), 86.2% (active).
As to `O=C1Oc2ccccc2C(=O)/C1=C/N1C(=O)/C(=C/c2ccccc2)NC1=S`, the growth inhibition is -23% in assay [1] (setting [7]); 31% in assay [1] (setting [8]); 66.7% in assay [1] (at 50.0 µM); -25% in assay [2] (setting [7]); 27% in assay [2] (setting [8]); 43.3% in assay [2] (at 50.0 µM). The growth inhibition was -15% in assay [3] (setting [7]); 42% in assay [3] (setting [8]); 71.7% (active) in assay [3] (at 50.0 µM); 4% in assay [4] (setting [7]); 37% in assay [4] (setting [8]); 60.6% in assay [4] (at 50.0 µM). For the same compound, the growth inhibition in assay [5] (setting [7]) is -6%; in assay [5] (setting [8]), 45%; in assay [5] (at 50.0 µM) it was 53.5%; in assay [6] (setting [7]), -33%; in assay [6] (setting [8]), 40%; in assay [6] (at 50.0 µM), 54%.
Regarding `CCCCCCCCCCCC(=O)[O][Sn]([CH2]C)([CH2]C)[O]C(=O)CCCCCCCCCCC`, the growth inhibition in assay [1] (setting [7]) was 7%; in assay [1] (setting [8]), 5%; in assay [1] (at 50.0 µM), 79.3% (active); in assay [2] (setting [7]) it was 2%; in assay [2] (setting [8]), 2%; in assay [2] (at 50.0 µM), 88.3% (active). Moreover, the growth inhibition was 3% in assay [3] (setting [7]); 44% in assay [3] (setting [8]); 95.8% (active) in assay [3] (at 50.0 µM); 5% in assay [4] (setting [7]); 0% in assay [4] (setting [8]); 48.1% in assay [4] (at 50.0 µM). In addition, the growth inhibition was 3% in assay [5] (setting [7]); -7% in assay [5] (setting [8]); 16.4% in assay [5] (at 50.0 µM); 4% in assay [6] (setting [7]); 12% in assay [6] (setting [8]); 88.7% (active) in assay [6] (at 50.0 µM).
As for `Cc1cc(Cl)ccc1Nc1sc(C(=O)c2cc3cc(Cl)ccc3o2)c(N)c1C#N`, the growth inhibition in assay [1] (setting [7]) was 16%; in assay [1] (setting [8]) it was 53%; in assay [1] (at 50.0 µM), 23.7%; in assay [2] (setting [7]), -3%; in assay [2] (setting [8]), 48%; in assay [2] (at 50.0 µM), 45.5%. For the same compound, the growth inhibition in assay [3] (setting [7]) is 8%; in assay [3] (setting [8]) it was 65%; in assay [3] (at 50.0 µM) it was 45%; in assay [4] (setting [7]), 6%; in assay [4] (setting [8]), 84% (active); in assay [4] (at 50.0 µM), 83% (active). The growth inhibition in assay [5] (setting [7]) is 13%; in assay [5] (setting [8]), 55%; in assay [5] (at 50.0 µM), 50.1%; in assay [6] (setting [7]) it was -7%; in assay [6] (setting [8]) it was 66%; in assay [6] (at 50.0 µM), 36.5%.
`Cc1cc(C)c(O)c(Cc2cc(Cl)cc(Cc3cc(C)cc(C)c3O)c2O)c1`: the growth inhibition in assay [1] (setting [7]) is 0%; in assay [1] (setting [8]), 91% (active); in assay [1] (at 50.0 µM), 94% (active); in assay [2] (setting [7]), 1%; in assay [2] (setting [8]) it was 93% (active); in assay [2] (at 50.0 µM) it was 92.5% (active). For the same compound, the growth inhibition is 13% in assay [3] (setting [7]); 93% (active) in assay [3] (setting [8]); 95.3% (active) in assay [3] (at 50.0 µM); 6% in assay [4] (setting [7]); 91% (active) in assay [4] (setting [8]); 95.2% (active) in assay [4] (at 50.0 µM). The growth inhibition is -9% in assay [5] (setting [7]); 92% (active) in assay [5] (setting [8]); 93.5% (active) in assay [5] (at 50.0 µM); 15% in assay [6] (setting [7]); 92% (active) in assay [6] (setting [8]); 91.4% (active) in assay [6] (at 50.0 µM).
Turning to `Oc1[nH]c2ccccc2c1N=NC(=S)N1CCCC1`, the growth inhibition in assay [1] (setting [7]) was 15%; in assay [1] (setting [8]), 65%; in assay [1] (at 50.0 µM), 33.5%; in assay [2] (setting [7]), 5%; in assay [2] (setting [8]) it was 64%; in assay [2] (at 50.0 µM) it was 58.6%. For the same compound, the growth inhibition is 7% in assay [3] (setting [7]); 42% in assay [3] (setting [8]); 54.6% in assay [3] (at 50.0 µM); 11% in assay [4] (setting [7]); 48% in assay [4] (setting [8]); 55% in assay [4] (at 50.0 µM). Also, the growth inhibition is 26% in assay [5] (setting [7]); 74% (active) in assay [5] (setting [8]); 61.6% in assay [5] (at 50.0 µM); 13% in assay [6] (setting [7]); 68% in assay [6] (setting [8]); 57.8% in assay [6] (at 50.0 µM).
For `COc1cc(C/C=C/c2ccccc2)c(OC)cc1O`, the growth inhibition is 18% in assay [1] (setting [7]); 30% in assay [1] (setting [8]); 63.6% in assay [1] (at 50.0 µM); 18% in assay [2] (setting [7]); 24% in assay [2] (setting [8]); 61.7% in assay [2] (at 50.0 µM). Besides, the growth inhibition in assay [3] (setting [7]) was 15%; in assay [3] (setting [8]), 37%; in assay [3] (at 50.0 µM) it was 54.4%; in assay [4] (setting [7]), 18%; in assay [4] (setting [8]) it was 29%; in assay [4] (at 50.0 µM) it was 76% (active). The growth inhibition is 20% in assay [5] (setting [7]); 29% in assay [5] (setting [8]); 64.8% in assay [5] (at 50.0 µM); 17% in assay [6] (setting [7]); 35% in assay [6] (setting [8]); 48.5% in assay [6] (at 50.0 µM).
With `COc1ccc2c(Cc3cc(Cl)ccc3O)cncc2c1O`, the growth inhibition in assay [1] (setting [7]) is -1%; in assay [1] (setting [8]), 32%; in assay [1] (at 50.0 µM) it was 50.1%; in assay [2] (setting [7]), -8%; in assay [2] (setting [8]), 60%; in assay [2] (at 50.0 µM), 31.6%. Moreover, the growth inhibition was -5% in assay [3] (setting [7]); 51% in assay [3] (setting [8]); 29.7% in assay [3] (at 50.0 µM); 3% in assay [4] (setting [7]); -4% in assay [4] (setting [8]); 40% in assay [4] (at 50.0 µM). Further, the growth inhibition was -2% in assay [5] (setting [7]); 31% in assay [5] (setting [8]); 96% (active) in assay [5] (at 50.0 µM); 16% in assay [6] (setting [7]); 62% in assay [6] (setting [8]); 82.3% (active) in assay [6] (at 50.0 µM).
Consider `COc1ccc(C2N(Cc3ccc(Cl)cc3)CCN2Cc2ccc(Cl)cc2)cc1`, for which the growth inhibition was 9% in assay [1] (setting [7]); 70% (active) in assay [1] (setting [8]); 46.6% in assay [1] (at 50.0 µM); 9% in assay [2] (setting [7]); 59% in assay [2] (setting [8]); 32.2% in assay [2] (at 50.0 µM). The growth inhibition is 37% in assay [3] (setting [7]); 89% (active) in assay [3] (setting [8]); 71.2% (active) in assay [3] (at 50.0 µM); 21% in assay [4] (setting [7]); 53% in assay [4] (setting [8]); 69.2% in assay [4] (at 50.0 µM). Further, the growth inhibition was 34% in assay [5] (setting [7]); 91% (active) in assay [5] (setting [8]); 25.9% in assay [5] (at 50.0 µM); 25% in assay [6] (setting [7]); 72% (active) in assay [6] (setting [8]); 50.5% in assay [6] (at 50.0 µM).
